About 4,300 (8.3%) of roughly 52,000 compounds were called active. What follows is part of a selection rich in actives, with near analogues and random picks from the rest. Values without a mark were called inactive. Cut-off read from the data, not from the text of the source: active = survival mostly below about 52% (no sharp cut-off); inactive = mostly above about 56%.

Experimental findings from PubChem BioAssay AID463173 (ICCB-Longwood Screening Facility, Harvard Medical School, 2010) are described below.

In the assay the test system is DeltatarO mutant. In words: growth inhibition of S. aureus wild type versus tarO mutant, primary screen, teichoic acid synthesis inhibitors, RN4220, OD600 (AID 463173). The note with it: OD600, 18 h, stronger effect = lower value, screened at 18.75 µg/mL (by protocol).
For the molecule `O=C(NC12CC3CC(CC(C3)C1)C2)N1CCC(O)(c2ccc3c(c2)OCO3)CC1`, the survival is 81%.

For the molecule `CCOC(=O)c1c(C)oc2ccc(N(C(C)=O)S(=O)(=O)c3c(C)cc(C)cc3C)cc12`, the survival was 168%.

Take `COc1ccc2c(C)c(CCC(=O)NCCc3ccc(OC)c(OC)c3)c(=O)oc2c1`: the survival is 88%.

For the molecule `Cc1ccccc1-c1nnc(CN2CCN(c3cccc(C)c3C)CC2)o1`, the survival was 61%.

Consider `CCN(CC)c1ccc(NC(=O)c2sc3nc4c(cc3c2N)CN(C)CC4)cc1`, for which the survival is 181%.

Turning to `CCc1ccc(CNC(=O)Cn2nc(C)c3c(C)n(-c4ccc(C)cc4)nc3c2=O)cc1`, the survival was 79%.

Regarding `CC(C)CC(=O)Nc1nnc(S(=O)(=O)N2c3ccccc3CC2C)s1` (stereo unspecified), the survival was 75%.

In the case of `COc1ccc(C(=O)Oc2c(Sc3ccc(Cl)cc3)c(C)nn2C(C)(C)C)cc1OC`, the survival is 56%.

For `COc1cccc(C(=O)N2c3cc(C)ccc3C(C)(c3ccccc3)CC2(C)C)c1` (stereo unspecified), the survival is 1% (active).

For the molecule `CC(C)Cn1c(=O)c2ccccc2n2c(-c3ccc(Br)cc3)nnc12`, the survival was 94%.

In the case of `Cc1ccc(CS(=O)(=O)c2ncc(Cl)c(C(=O)Nc3nnc(C(C)C)s3)n2)cc1`, the survival is 54%.

Take `COc1ccc(Cn2c(=O)n(-c3ccc(C)cc3)c(=O)c3c2c2cc(C)ccc2n3C)cc1`: the survival is 100%.

In the case of `CCOc1ccc(-n2ccnc2SCC(=O)Nc2cccc3ccccc23)cc1`, the survival is 68%.

For `CCc1ccc(S(=O)(=O)N(C(C)=O)c2ccc3oc4c(c3c2)CCCC4)cc1`, the survival was 146%.

For `O=C(Nc1c(C(=O)Nc2cccc(C(F)(F)F)c2)oc2ccccc12)c1cc(=O)c2ccccc2o1`, the survival is 78%.

Consider `O=C(NCc1ccccc1)c1cccc(Nc2nc3ccccc3n3nnnc23)c1`, for which the survival is 71%.

Regarding `CCOc1ccc(CCNC(=O)CSc2nc3ccccc3nc2Cc2ccc(C)cc2)cc1OCC`, the survival was 112%.

Regarding `Cc1cccc(NC(=O)N2CCC(CN3CCCCCC3)CC2)c1C`, the survival is 81%.

For the molecule `CCn1ccc2cc(S(=O)(=O)N3CCCN(C(=O)Nc4cccc(Cl)c4)CC3)ccc21`, the survival is 83%.

Take `C#CCN1C(=O)C(O)(CC(=O)c2ccc(OC)c(OC)c2)c2cc(Br)ccc21` (stereo unspecified): the survival is 78%.

For the molecule `Cc1ccc(C)c(NC(=O)CN2C(=O)CSc3nc(C)cc(C)c32)c1`, the survival is 103%.

In the case of `COc1ccc2c(Sc3ccc(C)cc3)c(C(=O)NC(C)C)[nH]c2c1`, the survival is 86%.

Take `Fc1ccc(Nc2nc(SCc3cccc(Cl)c3)nc3ccccc23)cc1`: the survival is 70%.

On to `COc1cccc(OCc2nc3ccccc3n2CCOc2ccc(C)cc2)c1`, for which the survival was 36% (active).

For `COc1ccccc1CNC(=O)CCn1cnc2ccccc2c1=O`, the survival was -5% (active).

Turning to `COc1cc2nc(C3CCC3)n(N)c(=O)c2cc1OC`, the survival was 75%.

For `COCCNC(=O)CN1C(=O)c2cccnc2Oc2ccc(Cl)cc21`, the survival was 85%.

Take `CCC(CC)c1nn2c(=O)cc(COc3ccc(NC(=O)c4cccc(Cl)c4)cc3)nc2s1`: the survival was 79%.

With `Cc1cc2oc3c(c(=O)c2cc1C)C1(C(=O)N(C)c2ccccc21)N(CCO)C3=O` (stereo unspecified), the survival was 55%.

Turning to `Cc1ccc(CNC(=O)c2c[nH]n3c(=O)c(Cc4ccc(Cl)cc4)c(C)nc23)cc1`, the survival was -12% (active).

Regarding `CCCSc1ncc(Cl)c(C(=O)N2CCN(c3ccc(OC)cc3)CC2)n1`, the survival is 49%.

`Cc1ccc(S(=O)(=O)c2nnn3c2nc(NC2CCCCC2)c2sccc23)cc1`: the survival is 109%.

For `CCn1cc(S(=O)(=O)c2ccccc2)c(=O)c2cc(F)c(N3CCCC3)cc21`, the survival is 107%.

For the molecule `COc1cccc(CNC(=O)Cn2c(=O)ccc3cc(S(=O)(=O)N4CCC(C)CC4)ccc32)c1`, the survival is 99%.

Take `CCOC(=O)c1noc2ncn(CC(=O)Nc3ccccc3OC)c(=O)c12`: the survival was 118%.

On to `CCS(=O)(=O)c1nc(S(=O)(=O)c2ccc(C)cc2)c(NCCCOC)s1`, for which the survival was 97%.

Regarding `Cc1ccc(CNC(=O)c2c(C)oc3ncnc(N4CCOCC4)c23)cc1`, the survival is 17% (active).

Consider `CCc1ccc(NC(=O)Cn2c(=O)c3cccn3c3ccccc32)cc1`, for which the survival was 56%.

Regarding `Cc1cccc(Cn2nnc3c(=O)[nH]c(C4CCCN(C(=O)c5ccccc5Cl)C4)nc32)c1` (stereo unspecified), the survival is 71%.

For `Cc1ccc(-n2nc(C)c3c(C)cc(=O)n(CC(=O)NC(C)C)c32)cc1`, the survival was 105%.

In the case of `CN(Cc1ccccc1)S(=O)(=O)c1nnc(NC(=O)c2ccccc2Cl)s1`, the survival was 29% (active).

On to `COc1ccc(-c2nc3ccccc3o2)cc1NC(=O)c1cc([N+](=O)[O-])ccc1N1CCOCC1`, for which the survival is 44% (active).

In the case of `O=C(CSc1nnc(COc2ccc(Cl)cc2)o1)Nc1ccccc1`, the survival was 51%.

For the molecule `COc1ccc(CC(=O)Nc2sc3c(c2C(=O)Nc2ccc(C)cc2)CCCCC3)cc1`, the survival is 131%.

For the molecule `COc1cc2c(cc1NC(=O)C(C)Oc1ccc(Cl)cc1Cl)oc1ccccc12` (stereo unspecified), the survival is 38% (active).

For `COc1ccc(CC(=O)Nc2nc3c(s2)CC(C)CC3)cc1` (stereo unspecified), the survival is 75%.

Consider `CCOc1ccc(C(=O)Nc2onc3c2CCCC3)cc1`, for which the survival was 72%.

Turning to `COc1cccc(C(=O)Nc2c(C(=O)c3ccc(F)cc3)oc3ccccc23)c1`, the survival was 66%.

As for `CN(C(=O)c1c2c(nc3ccccc13)C(=O)N(C1CCCCC1)C2)c1ccc(F)cc1`, the survival was 0% (active).

With `COc1ccccc1Cn1cc(C(=O)c2ccccc2)c(=O)c2cc(OC)c(OC)cc21`, the survival is 23% (active).

With `CN(C1CCCCC1)S(=O)(=O)c1ccc(C(=O)Nc2sc3c(c2C(N)=O)CC(C)(C)NC3(C)C)cc1`, the survival is 84%.

As to `Cc1ccc(C)c(Cn2c(=O)n(C(C)C)c(=O)c3oc4ccccc4c32)c1`, the survival was 51% (active).

For the molecule `O=c1c2cccnc2n(Cc2cccc(F)c2)c(=O)n1Cc1ccccc1Cl`, the survival was 91%.

As to `CCc1ccccc1N1CC(c2nc3ccccc3n2CCOc2ccc(Cl)c(C)c2)CC1=O` (stereo unspecified), the survival was 3% (active).

As to `CCCCOc1ccc(C(=O)N2CC(=O)Nc3ccc(Br)cc3C2c2ccc(F)cc2)cc1` (stereo unspecified), the survival was 39% (active).

Regarding `CCOC(=O)c1cnc(NCc2ccc(Cl)cc2)c2ccccc12`, the survival was 91%.

With `CCc1ccc2oc(-c3ccc(NC(=O)c4ccc(OC)c(Br)c4)cc3)nc2c1`, the survival was 60%.

With `COc1cc(N2C(=O)CSC23C(=O)N(C)c2ccccc23)cc(OC)c1OC` (stereo unspecified), the survival is 66%.

Regarding `CCOC(=O)C1=C(CN2CCN(c3ccccc3OC)CC2)NC(=O)NC1c1ccccc1` (stereo unspecified), the survival is 70%.

For the molecule `O=C1OCCC1Sc1nc2ccccc2n1Cc1ccccc1` (stereo unspecified), the survival is 73% (active).

On to `O=S(=O)(c1ccccc1)c1nc(-c2ccc(F)cc2)oc1N1CCCCCC1`, for which the survival is 33% (active).

For the molecule `O=C(Nc1cccc(C(F)(F)F)c1)c1cc(-c2ccc(Cl)cc2)on1`, the survival was 77%.

Turning to `Cc1ccccc1Cn1c2ccccc2c2cnn(CC(=O)NC3CCCCCC3)c(=O)c21`, the survival was 87%.

As for `CCCCC(=O)Nc1cccc(-c2nc3ccccc3s2)c1`, the survival was 41% (active).

As to `CC(Sc1nc(-c2ccccc2)cc(C(F)(F)F)n1)C(=O)N1CCCC1` (stereo unspecified), the survival is 101%.

In the case of `CCS(=O)(=O)N1CCC(C(=O)NCCC(C)C)CC1`, the survival was 87%.

As for `O=c1[nH]c2ccccc2nc1/C=C(\O)c1ccccc1`, the survival is 83%.

On to `CCOc1ccc(NC(=O)Cn2cc(C(=O)c3ccc(C)cc3)c(=O)c3cc4c(cc32)OCO4)cc1`, for which the survival was 70%.

Take `CCc1ccccc1NC(=O)Cn1c(=O)ccc2cc(S(=O)(=O)N3CCCC3)ccc21`: the survival is 46% (active).

As for `COc1cc(C2CC(=O)c3cnc(N4CCN(CCO)CC4)nc3C2)cc(OC)c1OC` (stereo unspecified), the survival was 92%.

As for `CCN1CCN(C(=O)c2ccc3c(c2)N(Cc2cccc(F)c2)C(=O)c2ccccc2S3)CC1`, the survival is 85%.

Take `COc1cccc(-n2c(=O)c3sc4ccccc4c3n(CC(=O)NC3CCCCC3)c2=O)c1`: the survival is 126%.

In the case of `COc1ccc(OCc2nc3ccccc3n2C(C)c2ccccc2)cc1` (stereo unspecified), the survival is -15% (active).

Consider `Cc1cccc(OCC(=O)Nc2nonc2-c2ccc(Br)cc2)c1C`, for which the survival is 68%.

In the case of `CCOc1ccccc1CNC(=O)Cn1nc(N2CCN(c3ccccc3)CC2)ccc1=O`, the survival was 84%.

For the molecule `COCCCNC(=O)CSc1c2c(nc3ccc(Cl)cc13)CCCC2`, the survival is 68%.

As for `CCOCCCNC(=O)C(c1ccccc1)N1Cc2ccccc2C1=O` (stereo unspecified), the survival is 96%.

Take `Cc1cc(F)ccc1NC(=O)C1CCN(C(=O)c2cnn(-c3ccccc3)c2-n2cccc2)CC1`: the survival is 80%.

As to `COc1ccc(CCC(=O)NCc2ccc3c(c2)CCN3C(=O)c2cccc(C)c2)cc1`, the survival is 76%.

For the molecule `CCN(Cc1ccccc1)Cc1c(O)ccc2c(=O)c(-c3ccccc3Cl)c(C(F)(F)F)oc12`, the survival was 74%.

In the case of `COc1ccc(C(C#N)N2N=C(C)CC2c2ccccc2)cc1OC` (stereo unspecified), the survival is 108%.

Regarding `Cc1ccc(Cc2nc3ccccc3nc2SCC(=O)NCCC(C)C)cc1`, the survival was 112%.

Regarding `COc1ccc(-c2nc3ccccc3n3c(-c4cccc(C)c4)c4c(=O)n(C)c(=O)n(C)c4c23)cc1`, the survival was 71%.

With `Clc1cccc(CSc2nc(NCCc3ccccc3)c3ccccc3n2)c1`, the survival was 102%.

For the molecule `O=C(C1CCN(c2ncnc3c2nc2n3CCCCC2)CC1)N1CCN(c2ccc(F)cc2)CC1`, the survival is -1% (active).

On to `N#Cc1c(NC(=O)c2cccs2)sc2c1CCCCC2`, for which the survival was 87%.

`CNC(=O)CN(C#N)c1nc(N(C)C)nc(N(C)C)n1`: the survival is 87%.

Turning to `CS(=O)(=O)Nc1ccccc1C(=O)O`, the survival was 81%.

For the molecule `CCCCN(CCCC)S(=O)(=O)c1ccc(NC(=O)c2c(-c3ccccc3)noc2C)cc1`, the survival is 60%.

For `COC(=O)c1ccc(C2c3c(oc4ccccc4c3=O)C(=O)N2c2nc(C)c(C(=O)OC)s2)cc1` (stereo unspecified), the survival is 71%.

`COc1ccc(C2CC(=O)c3cc(-c4nc(-c5cccc([N+](=O)[O-])c5)cs4)c(=O)n(-c4ccc(OC)cc4)c3C2)cc1` (stereo unspecified): the survival was 57%.

Take `CC(C)(C)C(=O)OCc1cc(=O)n2nc(C3CCCCC3)sc2n1`: the survival is 80%.

With `COc1ccc(-c2c(C)nn3c(C(F)(F)F)cc(-c4ccccc4)nc23)cc1`, the survival is 62%.

Regarding `O=C(CC1(O)C(=O)N(CCc2ccccc2)c2ccc(Br)cc21)c1ccccc1O` (stereo unspecified), the survival is 40% (active).

For `CCOC(=O)c1cnc2cc(F)c(F)cc2c1Nc1ccccc1O`, the survival is 156%.

For `O=[N+]([O-])c1cc(-c2nc(-c3cccnc3)no2)ccc1NCc1ccccc1`, the survival is 63%.
